The experiment deals with RXRa DBDmut IVT, anti-RXR (DBD mutation: RXRa K156A/R161A, NR concentration 90 nM). Kind of experiment: PBM binding z-score (relative to random genomic background probes); higher = stronger binding; sequences stand for … in GC…GCGATTGACAGCGTAGAATGAAGG
The essentials:
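Binding buffer was PBS pH 7.4 with 2% milk, 0.02% Triton X-100, 1 mM DTT, 0.2 mg/mL BSA and 0.4 mg/ml salmon testes DNA. In it, ligand-free nuclear receptor dimers were incubated 1 h on custom Agilent 4×180K protein-binding microarrays carrying double-stranded probes. Antibodies against each partner (one per run) detected binding, and z-scores were calculated against random background probes after regression normalization of scanned fluorescence.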
GCGACTAGGGCATCAGCAGGTTACCATAACTTAA gave a PBM binding z-score of 0.0692. GATACAGTGTCAAGGCCAGAGTACGCGTATTGAT: the PBM binding z-score was found to be 0.061. GCGACTGGGGCATCAGCAGGTTTCCATAACTTAA: the PBM binding z-score was 0.099. With CCGACTGGGGCATAAGGTTACCCTAAGCCAGCCC, the PBM binding z-score was -0.487. AATACAGGGTCATCGTAGGCCAGCGTACGCACAG yielded a PBM binding z-score of 2.94. GCGACTGGGGCATCAGCAGATTACCATAACTTAA had a PBM binding z-score of 0.186. Regarding GGACCGAGGGCAAAGTTGATAGCATCTGTCGACG, the PBM binding z-score turned out to be 2.07. As for CGGACTAGGTCATTGACAGGACAGTGAATAGTAA, the figure is 2.41; as for CGTCAAAGTTTAACTAAGGTAACGTAAAGCACGC, 1.68; as for ATATGTAGGTTAGCTGGGGTCATACAGACTAGGC, 1.64.

As for GCGGCTAGGTCAACTGATGGTCAGCTAAAGCTCG, the PBM binding z-score came out at 1.17. As for CAGCCTAGGTCATGGCCAGTATAGGAGGAACGTT, the figure is 1.17; as for CCTAGTTGGTCAAGGCCACACACGCTATAGGTAC, 0.685. As for CCTTACGGGTCAACGTTATAGCACGGGTGGTACG, the figure is 0.494; as for TCTTGTAGATCAAACAGGTTAAGAAAGCCTGAGT, 0.683. As to CCTAGTTGGTCAGGAGGTCACACTCCGGATATGA, the PBM binding z-score was determined as 1.03.

With TCTAGCAGGCGAGAGGGTCACTCAAGAGGTACGG, the PBM binding z-score was -0.024. The value for CGAACGAGGGCATGAGTTGATAGCGAATGCCGAT was 2.41. Regarding TCATATAGGTAAAAGGTGAAAGTAGGTGTGGTAA, the PBM binding z-score came to 2.18. The value for ACAGACAGGTGAGTGAAGGTAGCTCAGCTGGACG was -0.355. The sequence CAAACTAGGTCACAGAGGTCAAAGACCGTGCGTA yielded a PBM binding z-score of 3.1. The value for TGTCAAAGTTCAAAGGTAACGGAAGTATCCACAC was 4.29.
